Laboratory results: PubChem BioAssay AID1259418 (Broad Institute, 2018)
The whole screen tested about 3,400 compounds, of which about 840 (25%) were called active. Not shown: some 11% with an inconclusive outcome.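 Rule for the calls: active = fitted half-maximal concentration of signal decrease at or below twice the sample's top tested concentration; inconclusive = flat curve between -70 and -30 percent, or poor fit; inactive = flat within 30 percent, signal rise, or potency above limit.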 Only a sample is shown. Potency and affinity values are given separately.

experiment: T. gondii growth inhibition with IFN-gamma, dose response, cell-based, ME49Luc, HeLa, luciferase, 72 h (AID 1259418); conditions: T. gondii ME49Luc in IFN-y HeLa, stronger effect = lower value, -100% = high-dose IFN-γ control wells; at 19.5 µM unless noted

Row | Compound | max activity
1 | O=C(CCC1N=C2c3ccccc3N=C(SCc3cc(=O)n4ccccc4n3)N2C1=O)NCc1ccc2c(c1)OCO2 (stereo not drawn) | 14.1% [at 0.35 µM] (inactive)
2 | CCOC(=O)CSC1=Nc2ccccc2C2=NC(CCC(=O)NCc3cccs3)C(=O)N12 (stereo not drawn) | 13.6% [at 10 µM] (inactive)
3 | COc1ccccc1CNC(=O)CC1N=C2c3ccccc3N=C(SCc3ccc(F)cc3)N2C1=O (stereo not drawn) | 11.2% [at 10 µM] (inactive)
4 | Cc1ccc(CSC2=Nc3ccccc3C3=NC(CC(=O)NCc4cccs4)C(=O)N23)c(C)c1 (stereo not drawn) | 21.5% [at 0.68 µM] (inactive)
5 | O=C(CCC1N=C2c3ccccc3N=C(SCc3cc(=O)n4ccccc4n3)N2C1=O)NCc1cccs1 (stereo not drawn) | 13.4% [at 0.16 µM] (inactive)
6 | O=C(CC1N=C2c3ccccc3N=C(SCc3cc(=O)n4cc(Cl)ccc4n3)N2C1=O)NCc1cccs1 (stereo not drawn) | 41.3% [at 0.35 µM] (inactive)
7 | Cc1c(Cl)cccc1NC(=O)CN1CCC2(CC1)N=C(c1ccc(F)cc1)C(=O)N2 | -21.7% [at 1.35 µM] (inactive)
8 | Cc1ccc(CC(=O)Nc2ccc(-c3nc(-c4ccc(C)cc4)co3)cc2)cc1 | 19.1% [at 10 µM] (inactive)
9 | Cc1oc(-c2ccccc2)nc1Cn1nnc(-c2nc(-c3ccc(Cl)c(F)c3)no2)c1C | 7.02% (inactive)
10 | Cc1cccc(C2=NC3(CCN(CC(=O)Nc4ccc(C)c(F)c4)CC3)NC2=O)c1 | -23% (inactive)
11 | N#Cc1c(N2C[C@@H]3NCCO[C@H]3C2)c(F)cc2c(=O)c(C(=O)O)cn(C3CC3)c12 | 13.7% (inactive)
12 | COC(=O)Cn1cc(CN2CCCC2c2cc(C(C)C)on2)c2cc(OC)ccc21 (stereo not drawn) | 14.7% (inactive)
13 | COc1ccc2c(c1)NC1(CCN(C(=O)Cc3ccc(C)cc3)CC1)c1cccn1-2 | 5.57% [at 0.35 µM] (inactive)
14 | CCCCc1ccc(Nc2ncnc3c2cnn3-c2ccc(Cl)cc2)cc1 | -18.1% [at 5 µM] (inactive)
15 | Cc1cccc(-c2nc(CN3CCc4c(sc5c4CCCC5)C3c3ccccc3)c(C)o2)c1 (stereo not drawn) | 18.5% (inactive)
16 | Cc1ccc(CSC2=Nc3ccccc3C3=NC(CC(=O)NCc4cccs4)C(=O)N23)cc1 (stereo not drawn) | 21.6% [at 2.6 µM] (inactive)
17 | O=C(CCC1N=C2c3ccccc3N=C(SCc3ccccc3F)N2C1=O)NCc1ccc2c(c1)OCO2 (stereo not drawn) | 17.7% [at 0.16 µM] (inactive)
18 | O=C(CCC1N=C2c3ccccc3N=C(SCc3ccc(F)cc3)N2C1=O)NCc1cccs1 (stereo not drawn) | 11.9% [at 1.35 µM] (inactive)
19 | O=C(CCC1N=C2c3ccccc3N=C(SCc3ccc(Cl)cc3)N2C1=O)NCc1ccc2c(c1)OCO2 (stereo not drawn) | -24.4% [at 0.35 µM] (inactive)
20 | O=C(CC1N=C2c3ccccc3N=C(SCc3ccc(Cl)cc3)N2C1=O)NC1CCCCC1 (stereo not drawn) | -16.8% [at 0.35 µM] (inactive)
21 | Cc1ccc2c(c1)cc(S(=O)(=O)c1ccccc1)c(=O)n2CC(=O)NC1CCCC1 | -10.6% [at 0.35 µM] (inactive)
22 | COc1ccc(CNC(=O)Nc2ccc(-c3nc(-c4ccccc4)co3)cc2)cc1 | 134% (inactive)
23 | O=C(Cc1ccccc1)N1CCC2(CC1)Nc1cc(F)ccc1-n1cccc12 | 8.98% [at 0.68 µM] (inactive)
24 | COc1ccccc1CNC(=O)CCC1N=C2c3ccccc3N=C(SCC#N)N2C1=O (stereo not drawn) | 14.4% [at 1.35 µM] (inactive)
25 | C=CCNc1ncnc2c1cnn2-c1ccc(Cl)cc1 | 134% [at 0.35 µM] (inactive)

Row | Compound | max activity
26 | CCOC(=O)CC(=O)Nc1ccc(-c2nc(-c3cc(C)ccc3C)co2)cc1 | -6.71% [at 0.35 µM] (inactive)
27 | CCC(C(=O)N1CCC2(CC1)Nc1ccc(C)c(C)c1-n1cccc12)c1ccccc1 (stereo not drawn) | 8.62% [at 2.6 µM] (inactive)
28 | CCN1CCCC1CNC(=O)Cn1cccc1-c1nc(-c2ccccc2)cs1 (stereo not drawn) | -11% (inactive)
29 | Cc1ccc(-c2csc(-c3cccn3CC(=O)N3CCC(N4CCCCC4)CC3)n2)cc1 | 6.16% [at 0.16 µM] (inactive)
30 | CCOC(=O)C1CCN(C(=O)Cn2cccc2-c2nc(-c3ccc(C)cc3)cs2)CC1 | 11.7% (inactive)
31 | CCOC(=O)C1CCCN(C(=O)Cn2cccc2-c2nc(-c3ccc(C)cc3)cs2)C1 (stereo not drawn) | -28.8% (inactive)
32 | COCCN1CCc2nc(SCc3nc(-c4ccc(OC)c(OC)c4)oc3C)[nH]c(=O)c2C1 | 34.3% [at 10 µM] (inactive)
33 | CN1C(=O)CCc2cc(NC(=O)c3cccs3)ccc21 | 71.4% (inactive)
34 | Cc1ccc(C)c(NC(=O)N2CCN(Cc3nc(-c4ccccc4C)oc3C)CC2)c1 | 4.41% [at 2.6 µM] (inactive)
35 | COc1cccc(C(=O)Nc2ccc(-c3nc(-c4cc(C)ccc4C)co3)cc2)c1 | 7.15% [at 0.16 µM] (inactive)
36 | Cc1nnc(N2C[C@@H](Oc3ncccc3F)[C@@H]3OCCC[C@@H]32)s1 | 9.8% (inactive)
37 | COc1cccc(-c2nc3c(s2)CN(S(=O)(=O)c2ccc(C)c(C)c2)CC3)c1 | -17.2% [at 10 µM] (inactive)
38 | COc1ccc(-c2nc3c(s2)CN(S(=O)(=O)c2ccc(C)cc2)CC3)cc1 | 9.64% [at 10 µM] (inactive)
39 | COc1ccc(-c2nc3c(s2)CN(S(=O)(=O)c2ccc(OC)cc2)CC3)cc1 | 12.4% (inactive)
40 | COc1ccc(S(=O)(=O)N2CCc3nc(-c4ccc(C)cc4)sc3C2)cc1 | -4.65% [at 2.6 µM] (inactive)
41 | Cc1ccc(C)c(-c2coc(-c3ccc(NC(=O)COc4ccc(F)cc4)cc3)n2)c1 | 15.1% (inactive)
42 | N#Cc1ccc(S(=O)(=O)N2CCC(N3CCOCC3)CC2)cc1 | -17.4% [at 0.35 µM] (inactive)
43 | CCc1ccccc1NC(=O)CN1CCC2(CC1)N=C(c1ccc(Cl)cc1)C(=O)N2 | 13% (inactive)
44 | Cc1nc(-c2ccc(F)cc2)sc1-c1ccc(SCc2ccc(C(F)(F)F)cc2)nn1 | 6.62% [at 0.68 µM] (inactive)
45 | COc1ccccc1NC(=O)CN1CCC2(CC1)N=C(c1ccc(F)cc1)C(=O)N2 | 11.3% (inactive)
46 | Cc1oc(-c2ccccc2)nc1CN(c1ccccc1)S(=O)(=O)c1cccs1 | 8.04% [at 0.68 µM] (inactive)
47 | Cc1ccc(N(Cc2nc(-c3ccc(OC(C)C)cc3)oc2C)S(=O)(=O)c2cccs2)cc1 | -11.4% [at 0.68 µM] (inactive)
48 | Cc1ccc(-c2nc(CN(c3ccc(C)cc3)S(=O)(=O)c3cccs3)c(C)o2)cc1 | 12.6% [at 0.16 µM] (inactive)
49 | COc1ccccc1-c1nc(CSc2nc3c(c(=O)[nH]2)CN(Cc2ccc(F)cc2)CC3)c(C)o1 | 38.6% [at 5 µM] (inactive)
50 | Cc1ccc2c(c1C)-n1cccc1C1(CCN(C(=O)c3cccc(N(C)C)c3)CC1)N2 | -17.3% [at 0.35 µM] (inactive)

Row | Compound | max activity
51 | COCCC(=O)N1C[C@H](OCc2ccccn2)[C@@H]2COC[C@@H]21 | 46.2% (inactive)
52 | COc1ccc(CCC(=O)N2CCC[C@@H]2C(=O)NCCc2csc(-c3ccccc3)n2)cc1 | 15.9% [at 2.6 µM] (inactive)
53 | COCCN1CCc2nc(SCc3nc(-c4ccc(C)cc4)oc3C)[nH]c(=O)c2C1 | -13.7% [at 2.6 µM] (inactive)
54 | COc1ccc(-c2nc(Cn3nnc(-c4nc(-c5cccc(C(F)(F)F)c5)no4)c3C)c(C)o2)cc1 | -6.58% [at 5 µM] (inactive)
55 | CCOc1ccc(NC(=O)Nc2ccc(-c3nc(-c4cccc(Br)c4)co3)cc2)cc1 | 4.75% [at 10 µM] (inactive)
56 | COc1ccc(-c2nc(Nc3cc(F)ccc3F)c3ccccc3n2)cc1 | 38% (inactive)
57 | COc1cccc(-c2nc3c(s2)CN(S(=O)(=O)c2ccc(F)cc2)CC3)c1 | 19.6% (inactive)
58 | COc1ccc(-c2nc3c(s2)CN(S(=O)(=O)c2ccc(CC(C)C)cc2)CC3)cc1 | -5.7% [at 10 µM] (inactive)
59 | CCOC(=O)C1CCC(CNC(=O)Nc2ccc(-c3nc(-c4cc(C)ccc4C)co3)cc2)CC1 (stereo not drawn) | 10.8% [at 0.16 µM] (inactive)
60 | Cc1cc(C2CCCN2C(=O)Cn2nc(C(F)(F)F)cc2C)on1 (stereo not drawn) | 9.62% [at 0.16 µM] (inactive)
61 | Cc1ccc(-c2coc(-c3ccc(NC(=O)NC4CCCC4)cc3)n2)c(C)c1 | 13.7% (inactive)
62 | Cc1nc(OCC(=O)Nc2ccccc2F)c2ccccc2n1 | 19.1% [at 0.16 µM] (inactive)
63 | COCCN1CCc2nc(SCc3nc(-c4cccc(C)c4)oc3C)[nH]c(=O)c2C1 | 12% [at 0.16 µM] (inactive)
64 | Cc1ccc(C)c(NC(=O)CN2CCC3(CC2)N=C(c2cccc(F)c2)C(=O)N3)c1 | -32.1% (inactive)
65 | CCN1CCn2c(-c3cccc(F)c3)cnc2C12CCN(c1ncccn1)CC2 | 40.4% (inactive)
66 | COc1ccc(-c2nc(NC(C)c3ccccc3)c3ccccc3n2)cc1 (stereo not drawn) | 18.4% [at 5 µM] (inactive)
67 | COc1ccc(C(=O)N2CCC3(CC2)Nc2ccc(C)c(C)c2-n2cccc23)c(OC)c1 | -29.7% [at 0.16 µM] (inactive)
68 | Cc1ccc(C)c(-c2coc(-c3ccc(NC(=O)c4ccc(Br)o4)cc3)n2)c1 | 9.77% [at 10 µM] (inactive)
69 | COc1ncccc1NC(=O)c1cc(-c2cnc(N3CCCC3)nc2)cn1CC1CC1 | 6% (inactive)
70 | CN1C(=O)CCc2cc(NC(=O)c3cccnc3)ccc21 | -16.3% [at 0.16 µM] (inactive)
71 | O=C(NCc1ccc(F)cc1F)c1cc(-c2cnc(N3CCCC3)nc2)cn1CC1CC1 | -11.3% [at 0.038 µM] (inactive)
72 | COCCN1CCc2c(cnc(-c3cccnc3)c2C(=O)O)C1 | 17.7% [at 2.6 µM] (inactive)
73 | COC(=O)[C@@H]1C[C@@H](N(C)C)CN1S(=O)(=O)c1c(C)ccc2nsnc12 | 25.5% (inactive)
